# Measurements taken from article PMC7862700, “An all-to-all approach to the identification of sequence-specific readers for epigenetic DNA modifications on cytosine”.
# How the values were obtained:
# Assay in all cases: DAPPL (digital affinity profiling via proximity ligation, sequencing); 10 mM Tris-HCl pH 7.5, 50 mM NaCl, 1 mM DTT, 4% glycerol, room temperature, 30 min; GST-TFs on glutathione beads, 16-mer random dsDNA library, 0.1% formaldehyde crosslink after washing; high values mean tight binding
# FLI1 = biological target: T1, FLI1 (Homo sapiens, UniProt Q01543 1-452); conditions: protein: recombinant; tags: N-terminal GST; dsDNA, one strand shown
# T1 sequence: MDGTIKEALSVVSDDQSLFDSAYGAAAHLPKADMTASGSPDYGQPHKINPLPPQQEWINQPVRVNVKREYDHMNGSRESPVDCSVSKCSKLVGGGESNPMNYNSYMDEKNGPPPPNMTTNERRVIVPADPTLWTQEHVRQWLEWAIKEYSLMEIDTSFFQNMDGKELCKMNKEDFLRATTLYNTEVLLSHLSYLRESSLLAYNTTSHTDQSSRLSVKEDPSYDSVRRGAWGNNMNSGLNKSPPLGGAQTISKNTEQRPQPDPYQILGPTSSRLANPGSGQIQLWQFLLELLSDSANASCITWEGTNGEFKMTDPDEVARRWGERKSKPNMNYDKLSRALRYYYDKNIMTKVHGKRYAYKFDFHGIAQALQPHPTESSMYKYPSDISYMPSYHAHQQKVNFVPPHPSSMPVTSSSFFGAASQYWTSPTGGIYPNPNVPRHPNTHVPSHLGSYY
# How it was run: (§1)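 Sequencing on an Illumina NextSeq500 followed washing, crosslinking with 0.1% formaldehyde, proximity ligation (BsaI/T4 ligase, 1 h, 37 °C) and PCR amplification of pools that had been incubated for 30 min at room temperature with 200 nmole of a random double-stranded 16-mer DNA library in Tris/NaCl/DTT/glycerol buffer. Each pool held DNA-barcoded human transcription factors, expressed in yeast as GST fusions and captured on glutathione beads, plus a tag-only sample. Binding signal is a hexamer's read frequency for a factor divided by its frequency in the tag-only sample.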
# ELK1 = biological target: T2, ELK1 (Homo sapiens, UniProt P19419 1-428); conditions: protein: recombinant; tags: N-terminal GST; dsDNA, one strand shown
# T2 sequence: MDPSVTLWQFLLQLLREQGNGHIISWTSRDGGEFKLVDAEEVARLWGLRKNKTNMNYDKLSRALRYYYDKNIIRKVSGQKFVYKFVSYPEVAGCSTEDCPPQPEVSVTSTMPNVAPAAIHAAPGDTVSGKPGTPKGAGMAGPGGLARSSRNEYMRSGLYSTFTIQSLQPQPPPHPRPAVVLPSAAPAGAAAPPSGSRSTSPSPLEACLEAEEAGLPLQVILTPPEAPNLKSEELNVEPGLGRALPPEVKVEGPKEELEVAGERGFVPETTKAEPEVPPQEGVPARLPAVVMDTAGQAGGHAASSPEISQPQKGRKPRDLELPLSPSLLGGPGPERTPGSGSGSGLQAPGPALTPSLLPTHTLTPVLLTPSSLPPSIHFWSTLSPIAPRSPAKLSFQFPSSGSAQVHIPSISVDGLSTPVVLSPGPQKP
# How it was run: as §1
# GABPA = biological target: T3, GABPA (Homo sapiens, UniProt Q06546 1-454); conditions: protein: recombinant; tags: N-terminal GST; dsDNA, one strand shown
# T3 sequence: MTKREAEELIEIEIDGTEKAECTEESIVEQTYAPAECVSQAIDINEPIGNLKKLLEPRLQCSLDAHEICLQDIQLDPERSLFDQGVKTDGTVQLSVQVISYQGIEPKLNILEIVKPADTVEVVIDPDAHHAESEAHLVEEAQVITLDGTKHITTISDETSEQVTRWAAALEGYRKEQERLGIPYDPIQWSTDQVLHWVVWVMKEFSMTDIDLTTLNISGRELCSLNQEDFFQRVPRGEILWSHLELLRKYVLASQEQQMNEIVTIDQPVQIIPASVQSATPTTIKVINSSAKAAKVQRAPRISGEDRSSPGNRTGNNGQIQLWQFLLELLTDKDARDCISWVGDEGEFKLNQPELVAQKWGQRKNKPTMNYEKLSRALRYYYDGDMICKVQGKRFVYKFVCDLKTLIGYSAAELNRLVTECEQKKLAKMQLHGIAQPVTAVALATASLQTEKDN
# How it was run: as §1
# ERG = biological target: T4, ERG (Homo sapiens, UniProt P11308 1-479); conditions: protein: recombinant; tags: N-terminal GST; dsDNA, one strand shown
# T4 sequence: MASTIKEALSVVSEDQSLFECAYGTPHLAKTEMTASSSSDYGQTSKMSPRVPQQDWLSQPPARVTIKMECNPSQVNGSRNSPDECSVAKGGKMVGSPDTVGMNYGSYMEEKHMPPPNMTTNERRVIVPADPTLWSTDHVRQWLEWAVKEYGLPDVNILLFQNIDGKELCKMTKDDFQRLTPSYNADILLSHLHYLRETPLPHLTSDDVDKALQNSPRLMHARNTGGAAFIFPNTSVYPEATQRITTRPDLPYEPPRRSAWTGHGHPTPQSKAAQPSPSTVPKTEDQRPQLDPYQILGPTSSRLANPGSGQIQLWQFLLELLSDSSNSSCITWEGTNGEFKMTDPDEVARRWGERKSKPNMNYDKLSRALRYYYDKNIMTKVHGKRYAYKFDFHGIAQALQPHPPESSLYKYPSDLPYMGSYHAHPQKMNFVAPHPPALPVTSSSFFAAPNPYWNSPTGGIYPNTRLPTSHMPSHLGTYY
# How it was run: as §1
# ELF1 = ELF1 (Homo sapiens, UniProt P32519 1-619); conditions: protein: recombinant; tags: N-terminal GST; dsDNA, one strand shown
# How it was run: as §1
# EHF = biological target: T5, EHF (Homo sapiens, UniProt Q9NZC4 1-300); conditions: protein: recombinant; tags: N-terminal GST; dsDNA, one strand shown
# T5 sequence: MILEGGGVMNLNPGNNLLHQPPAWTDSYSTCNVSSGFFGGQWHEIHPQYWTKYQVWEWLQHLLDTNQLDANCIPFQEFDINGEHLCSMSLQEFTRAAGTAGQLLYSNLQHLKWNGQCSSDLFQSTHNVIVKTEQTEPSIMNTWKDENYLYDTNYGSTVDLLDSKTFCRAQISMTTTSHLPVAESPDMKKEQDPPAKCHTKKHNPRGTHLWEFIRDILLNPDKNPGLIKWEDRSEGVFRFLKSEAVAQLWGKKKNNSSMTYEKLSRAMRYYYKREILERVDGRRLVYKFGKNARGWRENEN
# How it was run: as §1
# SPI1 = SPI1 (Homo sapiens, UniProt P17947 1-270); conditions: protein: recombinant; tags: N-terminal GST; dsDNA, one strand shown
# How it was run: as §1
# SPIB = SPIB (Homo sapiens, UniProt Q01892 1-262); conditions: protein: recombinant; tags: N-terminal GST; dsDNA, one strand shown
# How it was run: as §1
# ELK3 = biological target: T6, ELK3 (Homo sapiens, UniProt P41970 1-407); conditions: protein: recombinant; tags: N-terminal GST; dsDNA, one strand shown
# T6 sequence: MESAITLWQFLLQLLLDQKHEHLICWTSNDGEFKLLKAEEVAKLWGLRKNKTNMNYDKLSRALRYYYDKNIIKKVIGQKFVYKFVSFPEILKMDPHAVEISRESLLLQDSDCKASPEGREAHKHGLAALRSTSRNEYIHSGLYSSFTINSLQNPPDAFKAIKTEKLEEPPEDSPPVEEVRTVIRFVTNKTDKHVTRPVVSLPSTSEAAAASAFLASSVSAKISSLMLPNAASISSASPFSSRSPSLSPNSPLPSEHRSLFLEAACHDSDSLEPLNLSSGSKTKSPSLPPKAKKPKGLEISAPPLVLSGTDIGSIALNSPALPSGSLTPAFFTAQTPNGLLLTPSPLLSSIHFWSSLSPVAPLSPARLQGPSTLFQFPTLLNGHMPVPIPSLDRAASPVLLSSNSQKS
# How it was run: as §1
# FEV = biological target: T7, FEV (Homo sapiens, UniProt Q99581 1-238); conditions: protein: recombinant; tags: N-terminal GST; dsDNA, one strand shown
# T7 sequence: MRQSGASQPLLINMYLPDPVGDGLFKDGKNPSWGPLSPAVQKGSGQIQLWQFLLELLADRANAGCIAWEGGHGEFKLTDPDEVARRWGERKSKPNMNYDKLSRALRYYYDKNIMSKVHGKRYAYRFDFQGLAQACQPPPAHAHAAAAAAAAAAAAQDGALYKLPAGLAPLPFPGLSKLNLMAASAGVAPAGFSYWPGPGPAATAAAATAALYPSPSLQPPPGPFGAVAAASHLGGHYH
# How it was run: as §1
# ETV5 = ETV5 (Homo sapiens, UniProt P41161 1-510); conditions: protein: recombinant; tags: N-terminal GST; dsDNA, one strand shown
# How it was run: as §1
# HSF1 = HSF1 (Homo sapiens, UniProt Q00613 1-529); conditions: protein: recombinant; tags: N-terminal GST; chain copies: 3; dsDNA, one strand shown
# How it was run: as §1
# SPIC = biological target: T8, SPIC (Homo sapiens, UniProt Q8N5J4 1-248); conditions: protein: recombinant; tags: N-terminal GST; dsDNA, one strand shown
# T8 sequence: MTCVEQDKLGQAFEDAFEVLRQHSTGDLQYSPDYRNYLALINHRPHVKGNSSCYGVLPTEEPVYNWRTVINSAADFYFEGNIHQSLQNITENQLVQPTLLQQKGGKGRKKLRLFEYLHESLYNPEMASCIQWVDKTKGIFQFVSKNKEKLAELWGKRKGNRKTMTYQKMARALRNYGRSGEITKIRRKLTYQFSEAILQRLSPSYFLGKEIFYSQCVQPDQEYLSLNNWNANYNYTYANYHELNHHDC
# How it was run: as §1
# ELF4 = ELF4 (Homo sapiens, UniProt Q99607 1-663); conditions: protein: recombinant; tags: N-terminal GST; dsDNA, one strand shown
# How it was run: as §1
# ELK4 = biological target: T9, ELK4 (Homo sapiens, UniProt P28324-2 1-405); conditions: protein: recombinant; tags: N-terminal GST; dsDNA, one strand shown
# T9 sequence: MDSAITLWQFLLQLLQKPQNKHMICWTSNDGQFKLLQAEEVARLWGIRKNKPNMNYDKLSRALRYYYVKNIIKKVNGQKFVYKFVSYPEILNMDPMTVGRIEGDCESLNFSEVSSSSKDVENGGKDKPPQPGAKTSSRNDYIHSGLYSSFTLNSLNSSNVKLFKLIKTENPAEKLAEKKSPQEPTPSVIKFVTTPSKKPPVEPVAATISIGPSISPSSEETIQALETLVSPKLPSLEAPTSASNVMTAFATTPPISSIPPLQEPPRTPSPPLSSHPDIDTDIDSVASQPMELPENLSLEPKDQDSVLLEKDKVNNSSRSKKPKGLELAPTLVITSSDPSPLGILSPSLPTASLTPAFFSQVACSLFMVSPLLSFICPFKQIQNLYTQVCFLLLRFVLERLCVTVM
# How it was run: as §1
# ETV2 = biological target: T10, ETV2 (Homo sapiens, UniProt O00321 1-342); conditions: protein: recombinant; tags: N-terminal GST; dsDNA, one strand shown
# T10 sequence: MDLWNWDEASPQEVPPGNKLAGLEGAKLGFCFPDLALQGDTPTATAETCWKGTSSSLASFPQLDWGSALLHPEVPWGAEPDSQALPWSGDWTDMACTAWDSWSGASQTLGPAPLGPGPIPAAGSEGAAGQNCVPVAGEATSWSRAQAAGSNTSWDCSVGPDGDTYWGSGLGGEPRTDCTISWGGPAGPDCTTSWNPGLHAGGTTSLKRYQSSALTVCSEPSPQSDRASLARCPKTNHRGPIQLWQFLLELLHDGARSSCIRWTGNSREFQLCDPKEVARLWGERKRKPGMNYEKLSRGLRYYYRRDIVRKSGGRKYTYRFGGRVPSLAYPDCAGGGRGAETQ
# How it was run: as §1
# ELF3 = biological target: T11, ELF3 (Homo sapiens, UniProt P78545 1-371); conditions: protein: recombinant; tags: N-terminal GST; dsDNA, one strand shown
# T11 sequence: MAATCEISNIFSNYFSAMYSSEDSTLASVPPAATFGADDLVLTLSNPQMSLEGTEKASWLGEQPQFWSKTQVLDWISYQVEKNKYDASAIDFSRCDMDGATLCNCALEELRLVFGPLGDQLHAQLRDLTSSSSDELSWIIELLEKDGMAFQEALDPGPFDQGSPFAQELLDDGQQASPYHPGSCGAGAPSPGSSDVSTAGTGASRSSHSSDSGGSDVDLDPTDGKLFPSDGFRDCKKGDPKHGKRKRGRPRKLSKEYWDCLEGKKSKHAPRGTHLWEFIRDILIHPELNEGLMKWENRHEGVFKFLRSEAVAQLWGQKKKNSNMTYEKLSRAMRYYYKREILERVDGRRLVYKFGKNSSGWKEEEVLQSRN
# How it was run: as §1
# CRX = CRX (Homo sapiens, UniProt O43186 1-299); conditions: protein: recombinant; tags: N-terminal GST; dsDNA, one strand shown
# How it was run: as §1
# ETV1 = ETV1 (Homo sapiens, UniProt P50549 1-477); conditions: protein: recombinant; tags: N-terminal GST; dsDNA, one strand shown
# How it was run: as §1
# Chain of ELF1 (P32519 whole entry): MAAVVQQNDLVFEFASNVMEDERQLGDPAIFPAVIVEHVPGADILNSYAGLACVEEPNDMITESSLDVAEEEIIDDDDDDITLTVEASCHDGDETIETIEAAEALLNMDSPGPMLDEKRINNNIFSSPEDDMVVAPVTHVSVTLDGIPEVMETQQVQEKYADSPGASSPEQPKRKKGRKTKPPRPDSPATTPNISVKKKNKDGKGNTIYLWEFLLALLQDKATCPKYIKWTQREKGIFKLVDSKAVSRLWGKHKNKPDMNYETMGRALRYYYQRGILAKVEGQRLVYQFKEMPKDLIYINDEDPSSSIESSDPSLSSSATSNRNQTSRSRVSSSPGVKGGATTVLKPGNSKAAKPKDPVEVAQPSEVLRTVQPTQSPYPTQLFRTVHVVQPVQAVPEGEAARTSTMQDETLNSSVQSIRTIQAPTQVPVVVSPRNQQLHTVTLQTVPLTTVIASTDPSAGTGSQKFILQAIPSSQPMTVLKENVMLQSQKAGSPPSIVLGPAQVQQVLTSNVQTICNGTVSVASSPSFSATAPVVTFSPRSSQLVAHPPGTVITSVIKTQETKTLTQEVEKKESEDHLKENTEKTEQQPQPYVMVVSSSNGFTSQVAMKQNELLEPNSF
# Chain of ETV5 (P41161 whole entry): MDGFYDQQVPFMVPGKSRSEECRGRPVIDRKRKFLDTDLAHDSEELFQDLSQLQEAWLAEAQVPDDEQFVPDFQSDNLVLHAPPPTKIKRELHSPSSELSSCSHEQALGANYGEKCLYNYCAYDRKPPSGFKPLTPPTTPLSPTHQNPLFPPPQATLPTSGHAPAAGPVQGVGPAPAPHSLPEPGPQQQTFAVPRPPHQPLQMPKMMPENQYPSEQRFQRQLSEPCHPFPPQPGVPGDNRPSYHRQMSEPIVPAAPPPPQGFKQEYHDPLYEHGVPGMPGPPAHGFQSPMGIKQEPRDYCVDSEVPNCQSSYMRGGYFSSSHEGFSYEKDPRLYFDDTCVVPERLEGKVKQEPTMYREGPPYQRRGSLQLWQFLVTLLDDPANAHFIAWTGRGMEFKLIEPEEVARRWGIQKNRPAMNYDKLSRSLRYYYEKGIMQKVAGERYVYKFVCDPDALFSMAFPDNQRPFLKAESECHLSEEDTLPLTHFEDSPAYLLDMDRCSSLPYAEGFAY
# Chain of ETV1 (P50549 whole entry): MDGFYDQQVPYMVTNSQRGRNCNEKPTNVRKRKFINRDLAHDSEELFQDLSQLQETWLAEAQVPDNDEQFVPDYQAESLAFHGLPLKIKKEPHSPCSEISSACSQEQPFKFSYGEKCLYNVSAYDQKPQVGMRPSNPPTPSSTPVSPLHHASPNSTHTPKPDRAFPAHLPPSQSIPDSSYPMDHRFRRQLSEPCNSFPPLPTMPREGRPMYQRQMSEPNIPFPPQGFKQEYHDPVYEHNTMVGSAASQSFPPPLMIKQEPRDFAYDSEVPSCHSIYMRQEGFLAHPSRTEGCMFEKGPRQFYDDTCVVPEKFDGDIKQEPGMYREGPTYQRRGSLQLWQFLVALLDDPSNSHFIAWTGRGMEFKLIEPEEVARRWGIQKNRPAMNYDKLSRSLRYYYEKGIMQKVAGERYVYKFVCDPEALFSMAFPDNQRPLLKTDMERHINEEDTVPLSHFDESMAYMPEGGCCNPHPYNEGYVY
# Chain of ELF4 (Q99607 whole entry): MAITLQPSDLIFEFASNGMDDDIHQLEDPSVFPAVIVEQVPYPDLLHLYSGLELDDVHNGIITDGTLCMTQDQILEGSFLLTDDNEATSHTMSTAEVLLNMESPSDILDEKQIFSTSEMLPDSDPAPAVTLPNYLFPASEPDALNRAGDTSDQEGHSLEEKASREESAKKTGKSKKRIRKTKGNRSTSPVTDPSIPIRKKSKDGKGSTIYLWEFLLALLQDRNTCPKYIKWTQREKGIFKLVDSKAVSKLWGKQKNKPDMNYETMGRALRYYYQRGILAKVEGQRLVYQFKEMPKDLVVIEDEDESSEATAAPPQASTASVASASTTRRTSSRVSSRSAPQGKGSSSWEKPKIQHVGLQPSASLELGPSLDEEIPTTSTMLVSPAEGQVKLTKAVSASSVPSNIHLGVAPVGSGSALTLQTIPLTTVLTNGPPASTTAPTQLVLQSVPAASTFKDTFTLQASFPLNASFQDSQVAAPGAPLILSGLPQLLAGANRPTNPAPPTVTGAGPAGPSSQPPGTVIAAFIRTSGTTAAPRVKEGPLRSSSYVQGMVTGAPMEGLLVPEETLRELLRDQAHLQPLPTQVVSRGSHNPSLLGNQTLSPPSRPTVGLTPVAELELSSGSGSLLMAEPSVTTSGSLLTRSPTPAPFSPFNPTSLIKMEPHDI
# Chain of HSF1 (Q00613 whole entry): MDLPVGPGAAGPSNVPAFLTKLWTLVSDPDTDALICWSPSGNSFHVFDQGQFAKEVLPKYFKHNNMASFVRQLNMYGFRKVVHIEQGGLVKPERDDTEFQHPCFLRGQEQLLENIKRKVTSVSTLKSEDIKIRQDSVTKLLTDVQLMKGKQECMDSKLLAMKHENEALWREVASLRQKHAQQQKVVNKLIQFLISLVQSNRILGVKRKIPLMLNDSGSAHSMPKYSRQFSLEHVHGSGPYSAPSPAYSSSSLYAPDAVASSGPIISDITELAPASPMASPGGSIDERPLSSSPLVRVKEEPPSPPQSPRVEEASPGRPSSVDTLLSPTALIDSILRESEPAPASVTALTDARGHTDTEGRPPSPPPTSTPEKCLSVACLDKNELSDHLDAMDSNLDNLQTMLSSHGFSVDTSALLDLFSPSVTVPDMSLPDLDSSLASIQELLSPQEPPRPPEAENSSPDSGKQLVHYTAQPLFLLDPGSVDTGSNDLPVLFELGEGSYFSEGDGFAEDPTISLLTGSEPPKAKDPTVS
# Chain of SPIB (Q01892 whole entry): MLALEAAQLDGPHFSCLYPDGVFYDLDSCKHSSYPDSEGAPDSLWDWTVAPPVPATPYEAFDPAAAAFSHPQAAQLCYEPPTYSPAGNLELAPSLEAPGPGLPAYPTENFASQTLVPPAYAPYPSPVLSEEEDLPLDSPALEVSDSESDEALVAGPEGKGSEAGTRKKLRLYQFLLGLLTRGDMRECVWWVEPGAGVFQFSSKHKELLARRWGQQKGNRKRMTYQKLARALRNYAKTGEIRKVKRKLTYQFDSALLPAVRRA
# Chain of CRX (O43186 whole entry): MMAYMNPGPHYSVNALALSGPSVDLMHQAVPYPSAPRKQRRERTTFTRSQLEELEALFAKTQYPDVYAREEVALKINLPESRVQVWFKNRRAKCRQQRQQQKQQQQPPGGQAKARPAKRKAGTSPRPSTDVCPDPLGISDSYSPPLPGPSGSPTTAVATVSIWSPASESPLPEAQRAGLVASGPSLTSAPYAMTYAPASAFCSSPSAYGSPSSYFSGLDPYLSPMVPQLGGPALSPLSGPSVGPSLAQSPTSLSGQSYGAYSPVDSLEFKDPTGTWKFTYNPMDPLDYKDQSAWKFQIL
sequence,measurement,setting,value
CTGTTA,binding signal,FLI1,"1.22 fold enrichment (6-mer frequency, TF over GST control)"
same,binding signal,ELK1,"1.24 fold enrichment (6-mer frequency, TF over GST control)"
same,binding signal,GABPA,"1.32 fold enrichment (6-mer frequency, TF over GST control)"
same,binding signal,ERG,"1.28 fold enrichment (6-mer frequency, TF over GST control)"
same,binding signal,ELF1,"1.24 fold enrichment (6-mer frequency, TF over GST control)"
same,binding signal,EHF,"1.26 fold enrichment (6-mer frequency, TF over GST control)"
same,binding signal,SPI1,"1.27 fold enrichment (6-mer frequency, TF over GST control)"
same,binding signal,SPIB,"1.27 fold enrichment (6-mer frequency, TF over GST control)"
same,binding signal,ELK3,"1.32 fold enrichment (6-mer frequency, TF over GST control)"
same,binding signal,FEV,"1.25 fold enrichment (6-mer frequency, TF over GST control)"
same,binding signal,ETV5,"1.2 fold enrichment (6-mer frequency, TF over GST control)"
same,binding signal,HSF1,"1.16 fold enrichment (6-mer frequency, TF over GST control)"
same,binding signal,SPIC,"1.28 fold enrichment (6-mer frequency, TF over GST control)"
same,binding signal,ELF4,"1.37 fold enrichment (6-mer frequency, TF over GST control)"
same,binding signal,ELK4,"1.4 fold enrichment (6-mer frequency, TF over GST control)"
same,binding signal,ETV2,"1.35 fold enrichment (6-mer frequency, TF over GST control)"
same,binding signal,ELF3,"1.32 fold enrichment (6-mer frequency, TF over GST control)"
same,binding signal,CRX,"1.16 fold enrichment (6-mer frequency, TF over GST control)"
same,binding signal,ETV1,"1.23 fold enrichment (6-mer frequency, TF over GST control)"
